# Results published in PubChem BioAssay.
# Values joined by “and” are separate entries in the source; they are usually repeats but may differ in a detail not shown here. Identical values can stand only once. For some of these results: Potency and affinity values are given separately. Some structures have more than one record in an assay (separate samples or runs), and their calls can disagree. Active and inactive are the calls of the source. Unless noted, how the calls were made is not given here.
# Columns and labels:
# [1] = liver-stage malaria parasite growth inhibition, primary screen, cell-based, HepG2, luciferase luminescence, HepG2 viability (AID 624349; in the data active means parasite load remaining mostly below about 12%, no sharp cut-off; inactive means mostly above about 10%;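 further: 100% = mean of DMSO negative control wells on the same plate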); settings: P. berghei liver stage in HepG2, luciferase luminescence, concentration not given here; parasite load remaining: stronger effect = lower value; viability: measured here: HepG2 viability without parasites
# [2] = stimulators of nuclear beta-catenin in C2C12, primary screen, imaging, WNT3A-conditioned medium, mouse C2C12, NPC library (AID 1117326; in the data active means nuclear beta-catenin stimulation mostly above about 4.2%, no sharp cut-off; inactive means mostly below about 10%); settings: stronger effect = higher value
# [3] = stimulators of insulin release from INS-1E, primary screen, cell-based, 5 mM glucose, NPC library (AID 1117329;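 active means compound raises insulin release from rat beta cells at 5 mM glucose, no numeric limit stated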); settings: rat INS-1E insulin secretion, at 10 µM, stronger effect = higher value
# [4] = growth inhibition of GSK3B-pretreated HCT116 cells – cell-based, CellTiter-Glo, 0.2 to 20 µM (AID 1117336;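 active means compounds lowering colon cancer cell viability after pretreatment blocking the GSK3B kinase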); settings: HCT116 viability after GSK3B inhibitor, at 20 µM, stronger effect = higher value
# [5] = inhibition of endothelial tube formation, primary screen, imaging, VEGF stimulated, CD31 staining, tube area, NPC library (AID 1117340;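 active means compound that reduces growth-factor-driven endothelial tube area in a mixed cell culture, no cutoff stated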); settings: VEGF-stimulated ADSC/ECFC co-culture, at 10 µM, stronger effect = higher value
# [6] = glucagon-like peptide 1 release enhancers, primary assay, NCI-H716 cell line, NPC library (AID 1117341;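 active means compound raises GLP1 secretion from the human gut endocrine cells, with no numeric limit stated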); settings: NCI-H716 cells, at 10 µM, stronger effect = higher value
# [7] = HCT116 colon cancer cell growth inhibition, primary screen, CellTiter-Glo luminescence, NPC library (AID 1117342;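 active means compounds that lower survival of HCT116 colon cancer cells in the luminescence readout, no numeric limit stated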); settings: at 20 µM (top of the series)
# [8] = CellTiter-Glo luminescent readout of SW480 viability loss, NPC library primary (AID 1117343;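 active means compounds that lower viability of the colon cancer cells in the luminescence readout, with no numeric limit stated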); settings: CellTiter-Glo luminescence; at 20 µM (top of the series)
# [9] = decreased DLD-1 cellular survival, CellTiter-Glo luminescent readout, NPC compound collection, primary HTS (AID 1117346;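 active means compounds that lower survival of DLD-1 colon cancer cells in the luminescence readout, no cutoff given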); settings: DLD-1 viability, CellTiter-Glo luminescence; at 20 µM (top of the series)
# [10] = test system: Hepatitis C virus NS3 helicase; test: HCV NS3 helicase inhibitors, primary screen, biochemical, fluorescence polarization, LOPAC1280 library (AID 687035; in the data active means inhibition above about 37%); settings: Purified HCV NS3 helicase, Cy5-dT15 ssDNA binding fluorescence polarization; stronger effect = higher value; concentration not given here
# [11] = Cy5 fluorescence quenching or enhancement artefacts, artefact control for HCV NS3 helicase inhibitor project, biochemical, LOPAC1280 (AID 687037); settings: Cy5-DNA-NS3h complex fluorescence interference counterscreen
# [12] = Cy5 fluorescence interference with SSB-bound oligo, artefact control for HCV NS3 helicase inhibitor project, biochemical, NIH Clinical Collection, E. coli SSB (AID 743268)
# [13] = test system: Hepatitis C virus NS3 helicase; test: HCV NS3 helicase inhibitors, primary screen, biochemical, fluorescence polarization, NIH Clinical Collection (AID 743270); settings: NS3 helicase binding to Cy5-dT15 DNA, stronger effect = higher value, concentration not given here
# [14] = biological target: Single-stranded DNA-binding protein (Escherichia coli (strain K12)) (UniProt P0AGE0); test: E. coli SSB displacement from DNA, counter-screen for HCV NS3 helicase inhibitor project, biochemical, fluorescence polarization, NIH Clinical Collection (AID 743271; in the data active means inhibition above about 28%); settings: stronger effect = higher value, concentration not given here
# [15] = fluorescence interference in NS3h assay format, artefact control for HCV NS3 helicase inhibitor project, biochemical, NIH Clinical Collection (AID 743272); settings: fluorescence interference counterscreen, stronger effect = lower value;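 further: HCV NS3 helicase with a Cy5 labelled single stranded DNA probe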
# [16] = biological target: Calcium-dependent protein kinase 1 (Plasmodium falciparum (isolate 3D7)) (UniProt P62344); test: PfCDPK1 kinase inhibitors, biochemical, TCAMS library (AID 1159585; cut-off not given, nearly all actives have IC50 up to about 0.98 µM;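 further: inhibitors leave more ATP so luminescence rises with inhibition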); settings: recombinant PfCDPK1, Kinase-Glo ATP depletion luminescence
# Chain of Calcium-dependent protein kinase 1 (Plasmodium falciparum (isolate 3D7)) (P62344 whole entry, looked up): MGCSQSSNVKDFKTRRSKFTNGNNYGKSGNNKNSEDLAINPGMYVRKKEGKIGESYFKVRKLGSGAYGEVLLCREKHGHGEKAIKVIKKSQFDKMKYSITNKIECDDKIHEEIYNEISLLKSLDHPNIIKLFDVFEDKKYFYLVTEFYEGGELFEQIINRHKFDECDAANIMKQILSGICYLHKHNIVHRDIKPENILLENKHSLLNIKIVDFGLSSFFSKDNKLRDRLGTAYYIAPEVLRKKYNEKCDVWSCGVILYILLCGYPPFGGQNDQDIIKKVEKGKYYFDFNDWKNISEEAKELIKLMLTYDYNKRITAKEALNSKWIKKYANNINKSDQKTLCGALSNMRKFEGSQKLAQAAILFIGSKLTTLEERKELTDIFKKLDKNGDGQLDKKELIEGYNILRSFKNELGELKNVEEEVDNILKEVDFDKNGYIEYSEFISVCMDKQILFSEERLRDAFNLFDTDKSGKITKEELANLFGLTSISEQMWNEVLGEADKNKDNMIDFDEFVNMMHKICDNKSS
# [17] = biological target: Plasmodium falciparum protein kinase 6 (PK6, PF3D7_1337100) (UniProt Q8IDW1); test: PfPK6 kinase inhibitors, biochemical, TCAMS library (AID 1159586); settings: recombinant PfPK6, Kinase-Glo ATP depletion luminescence
# Chain of Plasmodium falciparum protein kinase 6 (PK6, PF3D7_1337100) (Q8IDW1 1-305): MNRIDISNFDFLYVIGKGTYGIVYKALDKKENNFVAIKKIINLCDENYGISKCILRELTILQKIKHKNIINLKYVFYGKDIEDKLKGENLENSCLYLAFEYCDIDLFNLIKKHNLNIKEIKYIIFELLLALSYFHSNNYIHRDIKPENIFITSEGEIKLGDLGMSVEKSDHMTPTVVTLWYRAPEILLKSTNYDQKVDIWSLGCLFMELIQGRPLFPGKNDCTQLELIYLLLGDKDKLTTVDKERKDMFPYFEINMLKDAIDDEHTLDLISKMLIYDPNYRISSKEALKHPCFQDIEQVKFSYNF
SMILES,parasite load remaining [1],viability [1],nuclear beta-catenin stimulation ([2]; at 10 µM),"nuclear beta-catenin stimulation ([2]; stimulation, at 2 µM)",insulin secretion stimulation [3],viability decrease [4],tube area decrease [5],GLP1 secretion stimulation [6],inhibition of viability [7],viability decrease (inhibition) [8],viability decrease (inhibition) [9],inhibition [10],fluorescence ratio (interference) [11],fluorescence ratio [12],inhibition [13],inhibition [14],fluorescence ratio [15],outcome [16],outcome [17]
CCCCCN(C)CCC(O)(P(=O)(O)O)P(=O)(O)O,28% (inactive),76.5%,-3% (inactive),0.2%,7.6% (inactive),1.9% (inactive),-11.9% (inactive),-0.5% (inactive),9% (inactive),17.5% (inactive),15.6% (inactive),–,–,–,–,–,–,–,–
Cc1cn[nH]c1,51% (inactive),102%,-2.1% (inactive),-2%,0.4% (inactive),20.3% (inactive),4.6% (inactive),1.6% (inactive),0.47% (inactive),19.8% (inactive),2% (inactive),-3% (inactive),0.9 (inactive),–,–,–,–,–,–
CCc1c(C)[nH]c2c1C(=O)C(CN1CCOCC1)CC2 (stereo unspecified),36.3% (inactive) and 102% (inactive),89.9% and 75.4%,-1.2% (inactive),-0.2%,1.8% (inactive),2.2% (inactive),-10.5% (inactive),5.2% (inactive),-24.1% (inactive),-3.8% (inactive),-11% (inactive),-4% (inactive),0.9 (inactive),1.09 (inactive),-1.36% (inactive),1.81% (inactive),1.01 (inactive),–,–
CCCCCCCC/C=C\CCCCCCCC(=O)NCc1ccc(O)c(OC)c1,–,–,0% (inactive),-1.2%,3.15% (inactive),26.6% (inactive),17.4% (inactive),6.2% (inactive),65.7% (active),47.5% (inactive),53.1% (active),-4% (inactive),1 (inactive),–,–,–,–,inactive,inactive
Brc1c(NC2=NCCN2)ccc2nccnc12,54.7% (inactive),94.9%,0.3% (inactive),-0.6%,0.4% (inactive),27% (inactive),-5.2% (inactive),-3.1% (inactive),15.1% (inactive),7.7% (inactive),-3.7% (inactive),-3% (inactive),1 (inactive),1.04 (inactive),-5.91% (inactive),-3.53% (inactive),0.99 (inactive),–,–
CCCCNc1c(C(=O)OCC)c(C)nc2c1cnn2CC,80.1% (inactive),77.6%,-0.5% (inactive),1.7%,6.8% (inactive),93.3% (active),10.7% (inactive),3.7% (inactive),94.4% (active),124% (active),78.4% (active),-5% (inactive),1 (inactive),–,–,–,–,–,–
CCN(CC)Cc1cc(Nc2ccnc3cc(Cl)ccc23)ccc1O,2.94% (inactive) and 43.6% (inactive),35.5% and 83.9%,0.5% (inactive),-1.5%,9.6% (inactive),82% (active),39.9% (inactive),-1.3% (inactive),83.2% (active),87.3% (active),44.8% (inactive),–,–,–,–,–,–,inactive,inactive
CNCC(O)c1ccc(O)c(O)c1 (stereo unspecified),40.1% (inactive),89%,-1.1% (inactive),-0.9%,5.7% (inactive),58.5% (active),-33.6% (inactive),2.7% (inactive),29% (inactive),58.9% (active),17.7% (inactive),0% (inactive),1 (inactive),1.02 (inactive),-1.36% (inactive),15.5% (inactive),1.02 (inactive),–,–
O=C(O)CN1C(=O)c2cccc3cccc(c23)C1=O,30.8% (inactive),96.3%,-0.2% (inactive),0.9%,-1.8% (inactive),-2.7% (inactive),-6.3% (inactive),1.6% (inactive),-17.1% (inactive),22.8% (inactive),2.05% (inactive),–,–,–,–,–,–,–,–
CCCCc1ccc2nc(NC(=O)OC)[nH]c2c1,83.6% (inactive),85.5%,81.2% (active),61.1%,-1.7% (inactive),91.7% (active),108% (active),-5.4% (inactive),67.5% (active),33.8% (inactive),50.6% (active),–,–,–,–,–,–,inactive,inactive
COC(=O)[C@H]1[C@H]2C[C@@H]3c4[nH]c5cc(OC)ccc5c4CCN3C[C@H]2C[C@@H](OC(=O)c2cc(OC)c(OC)c(OC)c2)[C@@H]1OC,23.5% (inactive) and 21.7% (inactive) and 13.3% (active),102% and 74.9% and 89.3%,1.8% (inactive),2.2%,-0.3% (inactive),24.4% (inactive),22.8% (inactive),3.6% (inactive),40.1% (inactive),-42% (inactive),10.4% (inactive),-4% (inactive),1 (inactive),–,–,–,–,–,–
